Experimental data taken from PubChem BioAssay AID1159580 (chemical genetic matrix, 2015).
The campaign covered roughly 5,500 compounds. About 2,000 (36%) were called active. Roughly 18% stayed inconclusive and do not appear here. No stated cut-off is given here; in the data, active means normalized growth mostly below about 0.91 (no sharp cut-off); inconclusive means no clear call, values can overlap the other calls; inactive means mostly above about 0.92. Some of the results follow.

Test: chemical genetic growth profiling, strain panel (AID 1159580);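 further: tested at 20 µM; growth read once vehicle control cultures reached saturation at 30 °C; 1 = growth at the plate median or of vehicle wells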
Conditions: S. cerevisiae deletion strains, growth OD
[1] = locus YAR019C, strain CDC15, stronger effect = lower value
[2] = locus YBL105C, strain PKC1, stronger effect = lower value
[3] = locus YBR135W, strain CKS1, stronger effect = lower value
[4] = locus YBR136W, strain MEC1, stronger effect = lower value
[5] = locus YBR160W, strain CDC28, stronger effect = lower value
[6] = locus YDL017W, strain CDC7, stronger effect = lower value
[7] = locus YDL028C, strain MPS1, stronger effect = lower value
[8] = locus YDL101C, strain DUN1, stronger effect = lower value
[9] = locus YDL108W, strain KIN28, stronger effect = lower value
[10] = locus YDL132W, strain cdc53, stronger effect = lower value
[11] = locus YDL214C, strain PRR2, stronger effect = lower value
[12] = locus YDR052C, strain DBF4, stronger effect = lower value
[13] = locus YDR054C, strain cdc34, stronger effect = lower value
[14] = locus YDR226W, strain ADK1, stronger effect = lower value
[15] = locus YDR477W, strain SNF1, stronger effect = lower value
[16] = locus YER123W, strain YCK3, stronger effect = lower value
[17] = locus YER133W, strain GLC7, stronger effect = lower value
[18] = locus YFL009W, strain cdc4, stronger effect = lower value
[19] = locus YFL029C, strain CAK1, stronger effect = lower value
[20] = locus YFR003C, strain YPI1, stronger effect = lower value
[21] = locus YFR019W, strain FAB1, stronger effect = lower value
[22] = locus YFR028C, strain CDC14, stronger effect = lower value
[23] = locus YGR040W, strain KSS1, stronger effect = lower value
[24] = locus YGR052W, strain FMP48, stronger effect = lower value
[25] = locus YGR092W, strain DBF2, stronger effect = lower value
[26] = locus YHR030C, strain SLT2, stronger effect = lower value
[27] = locus YHR079C, strain IRE1, stronger effect = lower value
[28] = locus YHR082C, strain KSP1, stronger effect = lower value
[29] = locus YHR205W, strain SCH9, stronger effect = lower value
[30] = locus YIL147C, strain SLN1, stronger effect = lower value
[31] = locus YJL095W, strain BCK1, stronger effect = lower value
[32] = locus YJL128C, strain PBS2, stronger effect = lower value
[33] = locus YJL157C, strain FAR1, stronger effect = lower value
[34] = locus YJR016C, strain ILV3, stronger effect = lower value
[35] = locus YJR066W, strain TOR1 (second series), stronger effect = lower value
[36] = locus YJR066W, strain TOR1, stronger effect = lower value
[37] = locus YKL048C, strain ELM1, stronger effect = lower value
[38] = locus YKL101W, strain HSL1, stronger effect = lower value
[39] = locus YKL193C, strain SDS22, stronger effect = lower value
[40] = locus YKL203C, strain TOR2, stronger effect = lower value
[41] = locus YLR113W, strain HOG1, stronger effect = lower value
[42] = locus YLR133W, strain CKI1, stronger effect = lower value
[43] = locus YLR403W, strain SFP1, stronger effect = lower value
[44] = locus YML070W, strain DAK1, stronger effect = lower value
[45] = locus YMR001C, strain CDC5, stronger effect = lower value
[46] = locus YMR205C, strain PFK2 (second series), stronger effect = lower value
[47] = locus YMR277W, strain FCP1, stronger effect = lower value
[48] = locus YNL006W, strain LST8, stronger effect = lower value
[49] = locus YNL020C, strain ARK1, stronger effect = lower value
[50] = locus YNL161W, strain CBK1, stronger effect = lower value
[51] = locus YNL183C, strain NPR1, stronger effect = lower value
[52] = locus YNL207W, strain RIO2, stronger effect = lower value
[53] = locus YNL222W, strain SSU72, stronger effect = lower value
[54] = locus YNL307C, strain MCK1 (second series), stronger effect = lower value
[55] = locus YOL078W, strain AVO1, stronger effect = lower value
[56] = locus YOL136C, strain PFK27, stronger effect = lower value
[57] = locus YOR061W, strain CKA2, stronger effect = lower value
[58] = locus YOR119C, strain RIO1, stronger effect = lower value
[59] = locus YOR231W, strain MKK1, stronger effect = lower value
[60] = locus YOR329C, strain SCD5, stronger effect = lower value
[61] = locus YPL031C, strain PHO85, stronger effect = lower value
[62] = locus YPL153C, strain RAD53, stronger effect = lower value
[63] = locus YPL204W, strain HRR25, stronger effect = lower value
[64] = locus YPL209C, strain IPL1, stronger effect = lower value
[65] = locus YPL256C, strain CLN2, stronger effect = lower value
[66] = locus YPR025C, strain CCL1, stronger effect = lower value
[67] = locus YPR106W, strain ISR1, stronger effect = lower value
[68] = locus YPR111W, strain DBF20, stronger effect = lower value
[69] = strain NNK1, stronger effect = lower value
[70] = strain TSCII, stronger effect = lower value

Measured: normalized growth

O=C1OC(c2ccccc2)=C/C1=C/c1ccccc1
active: [11] 0.604 | [15] 0.635 | [23] 0.674 | [24] 0.353 | [26] 0.506 | [28] 0.522 | [29] 0.514 | [36] 0.461 | [40] 0.614 | [41] 0.714 | [43] 0.611 | [51] 0.188 | [58] 0.519 | [65] 0.793
inactive: [1] 0.952 | [2] 0.953 | [3] 0.942 | [4] 0.953 | [5] 0.943 | [6] 0.95 | [7] 0.923 | [8] 0.966 | [9] 0.925 | [10] 0.96 | [12] 0.969 | [13] 0.962 | [14] 0.944 | [16] 0.869 | [17] 0.725 | [18] 0.961 | [19] 0.925 | [20] 0.956 | [21] 0.946 | [22] 0.948 | [25] 0.855 | [27] 0.934 | [30] 0.955 | [31] 0.669 | [32] 1 | [33] 0.761 | [34] 0.954 | [35] 0.861 | [37] 0.889 | [38] 0.797 | [39] 0.948 | [42] 0.843 | [44] 0.892 | [45] 0.951 | [46] 0.843 | [47] 0.918 | [48] 0.956 | [49] 0.9 | [50] 0.945 | [52] 0.951 | [53] 0.932 | [54] 0.95 | [55] 0.954 | [56] 0.914 | [57] 0.844 | [59] 0.943 | [60] 0.961 | [61] 0.758 | [62] 0.798 | [63] 0.839 | [64] 0.947 | [66] 0.945 | [67] 0.981 | [68] 0.964 | [69] 0.949 | [70] 0.93

NC(=O)c1ccc(OCC(O)CN2CC=C(c3ccc(F)cc3)CC2)cc1 (stereo not given)
inactive: locus YAL040C, strain CLN3, stronger effect = lower value 1.06 | locus YCL061C, strain MRC1 (second series), stronger effect = lower value 0.982 | locus YDR150W, strain NUM1, stronger effect = lower value 1.01 | locus YDR363W, strain ESC2, stronger effect = lower value 0.964 | locus YER002W, strain NOP16, stronger effect = lower value 1.01 | locus YMR263W, strain SAP30, stronger effect = lower value 0.98 | locus YMR307W, strain GAS1, stronger effect = lower value 0.998 | locus YNL128W, strain TEP1, stronger effect = lower value 1.01 | locus YNL175C, strain NOP13, stronger effect = lower value 1.03 | locus YNL197C, strain WHI3, stronger effect = lower value 1 | locus YNL224C, strain SQS1, stronger effect = lower value 1.01 | locus YNL322C, strain KRE1, stronger effect = lower value 0.962 | locus YOR083W, strain WHI5 (second series), stronger effect = lower value 1 | locus YPL055C, strain LGE1, stronger effect = lower value 0.98

COc1ccc(N=C2SCC(c3ccc(C)cc3)=NN2CCO)cc1
inactive: [1] 0.975 | [2] 0.985 | [3] 0.979 | [4] 0.972 | [5] 0.982 | [6] 0.982 | [7] 0.971 | [8] 0.982 | [9] 0.981 | [10] 0.98 | [11] 0.975 | [12] 0.988 | [13] 0.979 | [14] 0.981 | [15] 0.958 | [16] 0.943 | [17] 0.971 | [18] 0.972 | [19] 0.964 | [20] 0.98 | [21] 0.985 | [22] 0.972 | [23] 0.961 | [24] 1.01 | [25] 0.947 | [26] 0.95 | [27] 0.968 | [28] 0.991 | [29] 0.987 | [30] 0.977 | [31] 0.973 | [32] 0.955 | [33] 0.979 | [34] 0.979 | [35] 0.925 | [36] 0.962 | [37] 0.997 | locus YKL067W, strain YNK1, stronger effect = lower value 0.971 | [38] 0.976 | [39] 0.975 | [40] 1.02 | [41] 0.915 | [42] 0.976 | [43] 0.976 | [44] 0.956 | [45] 0.984 | [46] 0.971 | [47] 0.978 | [48] 0.986 | [49] 0.983 | [50] 0.978 | [51] 0.941 | [52] 0.978 | [53] 0.972 | [54] 0.98 | [55] 0.977 | [56] 0.96 | [57] 0.983 | [58] 0.999 | [59] 0.963 | [60] 0.983 | [61] 0.969 | [62] 0.97 | [63] 0.961 | [64] 0.977 | [65] 0.946 | [66] 0.985 | [67] 0.979 | [68] 0.968 | [69] 0.983 | [70] 0.982
